# Results with a measured potency or affinity are listed apart.
# System: Escherichia coli
# Details: Concentration 32 ug.mL-1;; ASSAY_TEST Inhibition of Bacterial Growth; detection method Absorption (OD600); MEDIA CAMHB; plate type 384well; NBS; CORNING #3640; time 18 hr
row,SMILES,Inhibition [%]
1,COc1cccc(-n2ccn3c(SCC(=O)Nc4cccc(F)c4)nnc3c2=O)c1,-18.41
2,COc1cccc(Sc2nc3ccccc3n3c(=O)n(CC(=O)Nc4ccc(Cl)cc4)nc23)c1,-3.52
3,COc1ccc(-c2cc3c4nn(CC(=O)Nc5ccc(C)cc5C)c(=O)n4ccn3n2)cc1,2.27
4,CCOc1ccc(-n2ccn3c(SCC(=O)Nc4cc(Cl)ccc4OC)nnc3c2=O)cc1,1.04
5,CCCCc1ccc(NC(=O)Cn2c(=O)c3nnc(CCC)n3c3ccccc32)cc1,-1.42
6,CCOC(=O)c1ccc(NC(=O)CSc2nnc3c4cc(-c5ccc(OC)cc5)nn4ccn23)cc1,2.37
7,Cc1nnc2c(=O)n(CC(=O)Nc3cccc(Cl)c3)c3ccccc3n12,5.41
8,Cc1cccc(N(Cc2cccc(F)c2)S(=O)(=O)c2cccn3c(C)nnc23)c1,-1.19
9,Cc1nc(-c2ccccn2)cc2nn(CC(=O)Nc3ccccc3C(F)(F)F)c(=O)n12,-9.66
10,CCCCOc1ccc(-c2cc3c4nnc(SCC(=O)Nc5cc(F)ccc5C)n4ccn3n2)cc1,-11.69
11,COc1cccc(NC(=O)Cn2nc3c(N4CCCC4)nccn3c2=O)c1,-3.58
12,CCc1ccccc1NC(=O)Cn1nc2c(Sc3ccc(C)cc3C)nccn2c1=O,-4.21
13,CCc1ccc(N(Cc2ccccc2F)S(=O)(=O)c2cccn3c(C)nnc23)cc1,-1.05
14,O=c1c2sccc2n2c(=O)n(Cc3ccccc3F)nc2n1Cc1cccs1,-12.46
15,Cc1oc(-c2ccccc2)nc1CSc1nc2ccccc2n2c(C(C)C)nnc12,-5.26
16,Cc1cc(C)cc(NC(=O)Cn2nc3c(Sc4cccc(C)c4)nc4ccccc4n3c2=O)c1,2.96
17,Cc1cc(Br)ccc1NC(=O)Cn1nc2c(Sc3cccc(F)c3)nccn2c1=O,-1.3
18,Cc1ccccc1CN(c1ccc(C(C)C)cc1)S(=O)(=O)c1cccn2c(C)nnc12,-1.18
19,Cc1cccc(C)c1NC(=O)Cn1nc2c(N3CCSCC3)nc3ccccc3n2c1=O,-7.41
20,O=C(Cn1nc2c(=O)n(-c3ccc(Br)cc3)ccn2c1=O)Nc1ccc(F)cc1F,-0.82

row,SMILES,Inhibition [%]
1,COc1ccc(NC(=O)Cn2nc3c(Sc4ccccc4)nccn3c2=O)c(OC)c1,-9.08
2,Cc1cc2nn(CC(=O)NC3CCCCC3)c(=O)n2c(Nc2ccc(F)c(C)c2)n1,0.19
3,COc1ccc(C)cc1NC(=O)Cn1nc2cc(C)nc(Nc3ccc(F)cc3)n2c1=O,2.14
4,CCCN(C)c1nccn2c(=O)n(CC(=O)Nc3ccc(C#N)cc3)nc12,-2.47
5,CCc1nnc2c(SCC(=O)Nc3c(C)cc(C)cc3C)nc3ccccc3n12,3.61
6,COc1cccc(Oc2nccn3c(=O)n(CC(=O)Nc4cc(C)c(Cl)cc4OC)nc23)c1,-0.57
7,O=S(=O)(c1cccn2cnnc12)N(Cc1ccc(F)cc1)c1ccc(F)c(F)c1,-1.75
8,COc1ccc(CNC(=O)Cn2nc3c(Oc4cccc(C)c4C)nccn3c2=O)cc1,0.86
9,Cc1cc2nn(CC(=O)Nc3ccc(F)c(F)c3)c(=O)n2c(Nc2ccc(F)c(C)c2)n1,-3.91
10,Cc1nnc2ccc(S(=O)(=O)N(Cc3ccccc3F)c3ccc(Cl)cc3)cn12,-19.04
11,COc1ccc(NC(=O)Cn2nc3c(Oc4cccc(F)c4)nccn3c2=O)cc1,-10.71
12,Cc1ccc(-n2ccn3c(SCC(=O)Nc4ccc5c(c4)OCCO5)nnc3c2=O)cc1C,-5.98
13,CCc1nnc2c(SCC(=O)Nc3cccc(C(C)=O)c3)nc3ccccc3n12,4.71
14,Cc1oc(-c2cccc(Cl)c2)nc1CSc1nc2ccccc2n2c(C(C)C)nnc12,-2.96
15,O=C(Cn1nc2ccc(Sc3cccc(F)c3)nn2c1=O)Nc1ccc(Cl)cc1,-8.49
16,O=c1c2sccc2n2c(=O)n(Cc3ccccc3Cl)nc2n1Cc1cccs1,-2.76
17,N#CCSc1nnc2c(=O)n(-c3ccccc3)ccn12,0.91
18,Cn1c(=O)c2sccc2n2c(=O)n(CCOc3ccccc3)nc12,-12.23
19,O=C(CSc1nnc2c(=O)n(-c3ccc(F)c(F)c3)ccn12)c1c[nH]c2ccccc12,-5.88
